Screens (PubChem BioAssay)
Rows were chosen to be rich in hits. Some 3.7% of all compounds tested hit in one or more screens of this group.
Kir21 block: inhibitors of mouse Kir2.1 inward-rectifier potassium channel | Inward rectifier potassium channel 2 (Mus musculus), P35561 | HEK293-Kir2.1, FluxOR thallium flux fluorescence; active compounds read low | B-score at 10 µM | 310,000 compounds, 0.85% hits;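 active = fluorescence ratio B-score at or below minus 3 SD of library scores, with starting-brightness B-score within 2 SD, cut at about -4.2 in these data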;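 also: channel flux triggered by added potassium and thallium sulfate stimulus; B-score of peak minus minimum fluorescence over baseline after thallium stimulus; more negative B-score means stronger Kir2.1 block with less thallium influx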
CHT inh: inhibitors of human choline transporter CHT | B-score at 10 µM | CHT-expressing cells, membrane potential dye, choline response; active compounds read low | 310,000 compounds, 0.86% hits | High affinity choline transporter 1 (Homo sapiens), Q9GZV3 | AID 488975, 2010;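 active = B-score over 3 SD under the library average, and starting fluorescence ratio not unusually high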;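 also: choline stimulus applied at its EC90 after an EC20 pre-addition; B-score computed on integrated fluorescence ratio after choline addition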
Target sequence (Q9GZV3 whole entry, looked up): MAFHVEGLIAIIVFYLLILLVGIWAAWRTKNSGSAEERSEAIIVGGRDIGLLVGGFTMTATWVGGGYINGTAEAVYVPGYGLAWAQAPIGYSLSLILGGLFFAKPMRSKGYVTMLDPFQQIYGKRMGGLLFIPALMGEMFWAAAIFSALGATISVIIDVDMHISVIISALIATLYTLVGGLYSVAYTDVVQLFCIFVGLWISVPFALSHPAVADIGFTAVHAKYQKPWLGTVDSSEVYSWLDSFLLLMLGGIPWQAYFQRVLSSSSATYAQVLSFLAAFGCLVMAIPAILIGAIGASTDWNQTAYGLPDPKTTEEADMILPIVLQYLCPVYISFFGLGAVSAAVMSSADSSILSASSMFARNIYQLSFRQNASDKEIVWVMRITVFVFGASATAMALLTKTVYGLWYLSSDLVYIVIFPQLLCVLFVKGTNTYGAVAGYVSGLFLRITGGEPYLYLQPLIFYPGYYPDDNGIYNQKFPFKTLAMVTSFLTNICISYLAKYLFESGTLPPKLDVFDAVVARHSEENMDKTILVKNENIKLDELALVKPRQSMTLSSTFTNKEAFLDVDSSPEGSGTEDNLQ
CHT PAM: CHT positive allosteric modulators, primary screen, cell-based, membrane potential dye, choline EC20 | High affinity choline transporter 1 (Homo sapiens), Q9GZV3 | CHT-expressing cells; active compounds read high; LV-AA mutant CHT in HEK293 cells | B-score at 10 µM | 310,000 compounds, 0.49% hits | AID 488977, 2010;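 active = initial fluorescence not abnormally high and integrated response B-score, plate-corrected, over 3 SD above library mean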
GPR7 antagonist: GPR7 receptor antagonists, primary screen, cell-based, fluorescence, single concentration; 290,000 compounds, 1.1% hits; AID 1861, 2009; Neuropeptides B/W receptor type 1 (Homo sapiens), P48145; GPR7-expressing cells, fluorescence antagonist assay; inhibition, % at 4.4 µM; in the data active = inhibition above about 16%, passing the limit was not always enough;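 also: cells stimulated with the agonist NPW; 0% = agonist with vehicle and 100% = vehicle without agonist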
TMEM16A inh: TMEM16A chloride channel inhibitors, primary screen, cell-based, HTS; Anoctamin-1 (Mus musculus), Q8BHY3; HEK293 TMEM16A/YFP iodide influx fluorescence, ionomycin; normalized B-score (activity score, 25-100; higher = stronger inhibition) at 10 µM; 310,000 compounds, 1.2% hits;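 active = ratio plate-corrected score three or more library SD toward inhibition, starting fluorescence score within five deviations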;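 also: score derived from kinetic fluorescence span divided by baseline fluorescence per well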
TMEM16A act: TMEM16A chloride channel activators or potentiators, primary screen, cell-based, HTS; Anoctamin-1 (Mus musculus), Q8BHY3; HEK293 TMEM16A/YFP-H148Q/I152L, iodide quench fluorescence; active compounds read low; B-score at 10 µM; 340,000 compounds, 0.3% hits; AID 623877, 2012;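 active = fluorescence-ratio B-score plate-corrected deviation score at least 3 library SD below zero, with starting fluorescence score within 5 deviations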;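 also: channel opened by trigger with iodide after compound preincubation; score built on the fluorescence ratio of max minus min over baseline; more negative score means more quench and so TMEM16A activation or potentiation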
TMEM16A reconf: TMEM16A chloride channel inhibitors, confirmation, cell-based, re-confirmation | shares compounds with TMEM16A inh | HEK293 TMEM16A/YFP-H148Q, iodide quench fluorescence; ionomycin added to raise cell calcium | inhibition, % at 10 µM | 2,300 compounds, 39% hits | AID 652189, 2013;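 active = mean duplicate percent inhibition, scaled so buffer wells are 0 and the reference blocker 100, over three buffer SD above buffer mean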
TMEM16A Ca cntr: calcium mobilization in TMEM16A/YFP HEK293 cells, confirmation, counter-screen for TMEM16A inhibitor project | shares compounds with TMEM16A inh | 2,300 compounds, 2% hits | calcium response (% of ionomycin), % at 10 µM | Fluo4 calcium mobilization | AID 652231, 2013;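 active = duplicate-averaged calcium signal over 20% of the ionomycin maximum, relative to buffer baseline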;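 also: each well's signal is peak minus trough fluorescence divided by its pre-addition baseline; 0% = buffer wells and 100% = ionomycin wells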
Parental YFP cnt: iodide YFP quench changes in parental YFP-HEK293, counter-screen for TMEM16A inhibitor project, cell-based. shares compounds with TMEM16A inh. ionomycin. YFP ratio F(max-min)/F0 at 10 µM. 2,300 tested, under 10 active;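 active = yellow fluorescent protein signal ratio exceeding the buffer control mean by over 5 SD of those controls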;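 also: ratio is mean of duplicate wells from kinetic YFP trace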
ClC-1 inh: ClC-1 chloride channel inhibition, selectivity assay for TMEM16A inhibitor project, cell-based, voltage-dependent ClC-1; shares compounds with TMEM16A inh; CHO ClC-1-YFP, iodide influx fluorescence quench; iodide control reads 0, buffer control 100; ratio percent, % at 10 µM; 2,300 tested, under 10 active;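 active = duplicate-mean ratio percent above the mean of iodide-only control wells, which defines zero, plus 5 of their SD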;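 also: higher percent means stronger block of ClC-1 iodide influx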
The depositor's hits bear a star; i = inactive; · = no result given.

SMILES	Kir21 block	CHT inh	CHT PAM	GPR7 antagonist	TMEM16A inh	TMEM16A act	TMEM16A reconf	TMEM16A Ca cntr	Parental YFP cnt	ClC-1 inh
Cc1cc(C)c(S(=O)(=O)NCc2ccc3c(c2)OCO3)c(C)c1	-1.14	i	i	7.3	i	i	·	·	·	·
Cc1ccc(S(=O)(=O)N2CCN(C(=O)CC(C)n3cncn3)CC2)cc1C (stereo unspecified)	0.56	i	i	-5.3	i	i	·	·	·	·
CCOC(=O)N1CCN(C(=O)C2CCCN(Cc3nc(-c4ccc(Cl)cc4)oc3C)C2)CC1 (stereo unspecified)	-0.43	i	i	0.0	25*	i	i	i	-0.985	-7.5
CCc1ccc(C(=O)Nc2ccc(OC)c(S(=O)(=O)N3CCOCC3)c2)cc1	1.18	i	i	7.7	100*	i	i	i	-0.982	-9.0
O=C(Nc1cccnc1)Nc1ccccc1Cl	0.1	i	i	0.2	100*	i	i	i	-0.913	-5.5
CCCC1(CCC)NC(=O)N(CC(=O)Nc2cccc(OC)c2)C1=O	3.42	i	i	-11.2	100*	i	i	i	-1.13	-9.5
COCCCNC(=S)N1CCN(c2nc(-c3ccccc3)cs2)CC1	-0.69	i	i	0.6	25*	i	i	i	-0.826	-10.5
Cc1nc2c(cc(Oc3ccc(S(=O)(=O)N4CCOCC4)cn3)c3ccsc32)s1	0.22	i	i	-10.6	25*	i	i	i	-1.01	-19.0
O=C(O)c1cccc(NC(=S)NC(NC(=O)c2cccc([N+](=O)[O-])c2)C(Cl)(Cl)Cl)c1 (stereo unspecified)	1.01	i	i	-18.5	i	i	·	·	·	·
Cc1ccccc1Cn1ccc(NC(=O)c2cnn3c2NC(c2ccccc2)CC3C(F)(F)F)n1 (stereo unspecified)	-0.14	i	i	9.4	25*	i	i	i	-1.09	-6.0
Brc1ccc(-c2nc(-c3ccncc3)no2)cc1	0.15	i	i	-8.3	i	i	·	·	·	·
CCOC(=O)c1sc(N)c(C(=O)OCC)c1C	0.24	i	i	-2.7	i	i	·	·	·	·
N#Cc1c(N)nc2c(c1-c1ccc(F)cc1)c(=O)nc1sccn12	0.41	i	i	-12.7	i	i	·	·	·	·
CCc1cc2cc(C)ccc2nc1SCC(=O)N1CCN(C(=O)c2ccco2)CC1	·	i	i	-11.5	i	i	·	·	·	·
COc1ccc2c(c1)CC/C(=C\Nc1ccc3c(c1)OCO3)C2=O	-0.99	i	i	-7.7	25*	i	i	i	-0.838	4.5
CCOc1ccc(C(=O)NCC(C)C)cc1	-0.88	i	i	5.6	i	i	·	·	·	·
COc1ccc(-c2noc(CCC(=O)N3CCN(c4cc(C)ccc4C)CC3)n2)cc1	2.02	i	i	-7.1	100*	i	i	i	-0.937	-4.0
Cc1ccc(C(=O)Nc2cccnc2Oc2ccc(Cl)cc2)cc1	-1.41	i	i	-22.3	i	i	·	·	·	·
Cc1ccc(N2CCN(S(=O)(=O)c3ccc(Cl)s3)CC2C)cc1 (stereo unspecified)	-0.09	i	i	9.6	25*	i	i	i	-0.81	-10.5
COc1ccc(NC(=O)NC23CC4(C)CC(C)(CC(C)(C4)C2)C3)cc1OC	0.26	i	i	-2.7	25*	i	i	i	-1.31	3.0
COCCCNc1nc2ccccc2nc1NS(=O)(=O)c1cc(Cl)ccc1Cl	0.33	i	i	-11.4	25*	i	16.5%*	i	-0.862	-12.0
O=C(CCc1nc2ccccc2c(=O)[nH]1)Nc1ccc(F)cc1	-0.58	i	i	1.1	i	i	·	·	·	·
CN(C(=O)CSc1nc2ccccc2c(=O)n1-c1ccc(F)cc1F)C1CCS(=O)(=O)C1 (stereo unspecified)	·	·	·	·	·	i	·	·	·	·
CCc1cc(C(=O)N(CCCOC)c2c(N)n(Cc3ccccc3)c(=O)[nH]c2=O)sc1C	-0.16	i	i	·	i	i	·	·	·	·
CN(CCCC(=O)Nc1ccncc1)S(=O)(=O)c1ccc(Cl)cc1	-1.68	i	i	15.0	100*	i	i	i	-0.917	-23.0
SMILES	Kir21 block	CHT inh	CHT PAM	GPR7 antagonist	TMEM16A inh	TMEM16A act	TMEM16A reconf	TMEM16A Ca cntr	Parental YFP cnt	ClC-1 inh
COc1cccc(-c2noc(CCCC(=O)Nc3ccc(C(N)=O)cc3)n2)c1	-0.88	i	i	-8.2	i	i	·	·	·	·
COC(=O)c1ccc(NC(=O)Nc2ccc(OC)c(OC)c2)cc1	-0.87	i	i	3.3	i	i	·	·	·	·
COc1cc(/C=C/C(=O)c2ccc3c(c2)OCCO3)cc(Br)c1OCC(=O)N(C)C	-0.14	i	i	15.1	i	i	i	i	-1.31	-44.0
CC(=O)Nc1ccc(Oc2cc(C#N)c(C#N)cc2N2CCCCCC2)cc1	·	i	i	13.2	100*	i	i	i	-1.13	4.0
Cc1ccc(NS(=O)(=O)c2cc(N)ccc2Cl)c(C)c1	-0.38	i	i	4.0	i	i	·	·	·	·
CC1(C)C(=O)N(c2ccccc2)C(=O)c2ccccc21	-1.26	i	i	·	i	i	·	·	·	·
Cc1ccc(OCC(=O)Nc2cccc(-c3nnc(-c4ccccc4)o3)c2)cc1	0.68	i	i	-0.2	i	i	·	·	·	·
CCCCNC(=O)c1sc(=S)n2c1[nH]c(=O)c1ccccc12	-2.08	i	i	-8.6	100*	i	56.5%*	i	-0.93	-25.0
